The whole screen tested about 5,500 compounds, of which about 2,000 (36%) were called active. Inconclusive results (about 18%) are left out. Cut-off read from the data, not from the text of the source: active = normalized growth mostly below about 0.91 (no sharp cut-off); inconclusive = no clear call, values can overlap the other calls; inactive = mostly above about 0.92. This is one part of the list.
Test: chemical genetic growth profiling, strain panel (AID 1159580);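 note: tested at 20 µM; growth read once vehicle control cultures reached saturation at 30 °C; 1 = growth at the plate median or of vehicle wells; lower values mean less growth of the strain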
Settings: S. cerevisiae deletion strains, growth OD
[1] = locus YHR030C, strain SLT2, stronger effect = lower value
[2] = locus YHR079C, strain IRE1, stronger effect = lower value
[3] = locus YJL095W, strain BCK1, stronger effect = lower value
[4] = locus YJR066W, strain TOR1, stronger effect = lower value
[5] = locus YLR113W, strain HOG1, stronger effect = lower value
[6] = locus YNL183C, strain NPR1, stronger effect = lower value
[7] = locus YOR231W, strain MKK1, stronger effect = lower value
[8] = locus YPL256C, strain CLN2, stronger effect = lower value

Measured: normalized growth

CC(N)C(=O)NC(Cc1ccccc1)C(=O)O (stereo not given)
inactive: [1] 0.937 | [2] 0.952 | [3] 0.96 | [4] 0.886 | [5] 1.02 | [6] 0.89 | [7] 0.982 | [8] 0.925

O=C1C(=O)N(CN2CCc3c([nH]c4ccccc34)C2C(F)(F)F)c2ccc(F)cc21 (stereo not given)
inactive: locus YAR019C, strain CDC15, stronger effect = lower value 0.978 | locus YBL105C, strain PKC1, stronger effect = lower value 0.983 | locus YBR135W, strain CKS1, stronger effect = lower value 0.982 | locus YBR136W, strain MEC1, stronger effect = lower value 0.974 | locus YBR160W, strain CDC28, stronger effect = lower value 0.962 | locus YDL017W, strain CDC7, stronger effect = lower value 0.983 | locus YDL028C, strain MPS1, stronger effect = lower value 0.975 | locus YDL101C, strain DUN1, stronger effect = lower value 0.988 | locus YDL108W, strain KIN28, stronger effect = lower value 0.973 | locus YDL132W, strain cdc53, stronger effect = lower value 0.972 | locus YDL214C, strain PRR2, stronger effect = lower value 0.841 | locus YDR052C, strain DBF4, stronger effect = lower value 0.991 | locus YDR054C, strain cdc34, stronger effect = lower value 0.974 | locus YDR226W, strain ADK1, stronger effect = lower value 0.98 | locus YDR477W, strain SNF1, stronger effect = lower value 0.86 | locus YER123W, strain YCK3, stronger effect = lower value 0.692 | locus YER133W, strain GLC7, stronger effect = lower value 0.894 | locus YFL009W, strain cdc4, stronger effect = lower value 0.977 | locus YFL029C, strain CAK1, stronger effect = lower value 0.959 | locus YFR003C, strain YPI1, stronger effect = lower value 0.981 | locus YFR019W, strain FAB1, stronger effect = lower value 0.839 | locus YFR028C, strain CDC14, stronger effect = lower value 0.963 | locus YGR040W, strain KSS1, stronger effect = lower value 0.891 | locus YGR052W, strain FMP48, stronger effect = lower value 0.804 | locus YGR092W, strain DBF2, stronger effect = lower value 0.612 | [2] 0.667 | locus YHR082C, strain KSP1, stronger effect = lower value 0.614 | locus YHR205W, strain SCH9, stronger effect = lower value 0.795 | locus YIL147C, strain SLN1, stronger effect = lower value 0.982 | [3] 0.791 | locus YJL128C, strain PBS2, stronger effect = lower value 0.934 | locus YJL157C, strain FAR1, stronger effect = lower value 0.886 | locus YJR016C, strain ILV3, stronger effect = lower value 0.993 | locus YJR066W, strain TOR1 (second series), stronger effect = lower value 0.825 | [4] 0.784 | locus YKL048C, strain ELM1, stronger effect = lower value 0.879 | locus YKL067W, strain YNK1, stronger effect = lower value 0.865 | locus YKL193C, strain SDS22, stronger effect = lower value 0.972 | locus YKL203C, strain TOR2, stronger effect = lower value 0.934 | locus YLR133W, strain CKI1, stronger effect = lower value 0.836 | locus YLR403W, strain SFP1, stronger effect = lower value 0.942 | locus YML070W, strain DAK1, stronger effect = lower value 0.716 | locus YMR001C, strain CDC5, stronger effect = lower value 0.962 | locus YMR205C, strain PFK2 (second series), stronger effect = lower value 0.888 | locus YMR277W, strain FCP1, stronger effect = lower value 0.947 | locus YNL006W, strain LST8, stronger effect = lower value 0.982 | locus YNL020C, strain ARK1, stronger effect = lower value 0.741 | locus YNL161W, strain CBK1, stronger effect = lower value 0.979 | [6] 0.666 | locus YNL207W, strain RIO2, stronger effect = lower value 0.983 | locus YNL222W, strain SSU72, stronger effect = lower value 0.98 | locus YNL307C, strain MCK1 (second series), stronger effect = lower value 0.682 | locus YOL078W, strain AVO1, stronger effect = lower value 0.972 | locus YOL136C, strain PFK27, stronger effect = lower value 0.711 | locus YOR061W, strain CKA2, stronger effect = lower value 0.917 | locus YOR119C, strain RIO1, stronger effect = lower value 0.907 | [7] 0.8 | locus YOR329C, strain SCD5, stronger effect = lower value 0.994 | locus YPL031C, strain PHO85, stronger effect = lower value 0.82 | locus YPL153C, strain RAD53, stronger effect = lower value 0.74 | locus YPL204W, strain HRR25, stronger effect = lower value 0.798 | locus YPL209C, strain IPL1, stronger effect = lower value 0.987 | locus YPR025C, strain CCL1, stronger effect = lower value 0.993 | locus YPR106W, strain ISR1, stronger effect = lower value 0.978 | locus YPR111W, strain DBF20, stronger effect = lower value 0.969 | strain NNK1, stronger effect = lower value 0.981 | strain TSCII, stronger effect = lower value 0.958
active: [1] 0.329 | locus YKL101W, strain HSL1, stronger effect = lower value 0.711 | [5] 0.726 | [8] 0.471

C[N+](C)(C)CCCCCCCCCC[N+](C)(C)C
inactive: locus YAL013W, strain DEP1, stronger effect = lower value 1 | locus YAL040C, strain CLN3, stronger effect = lower value 1 | locus YCL061C, strain MRC1 (second series), stronger effect = lower value 1 | locus YDR150W, strain NUM1, stronger effect = lower value 0.989 | locus YDR363W, strain ESC2, stronger effect = lower value 1.02 | locus YER002W, strain NOP16, stronger effect = lower value 0.995 | locus YGR229C, strain SMI1, stronger effect = lower value 1.04 | [1] 0.973 | [2] 1.01 | [3] 1 | [4] 0.963 | [5] 1.01 | locus YMR307W, strain GAS1, stronger effect = lower value 0.998 | locus YNL175C, strain NOP13, stronger effect = lower value 1.01 | [6] 0.948 | locus YNL197C, strain WHI3, stronger effect = lower value 1.03 | locus YNL224C, strain SQS1, stronger effect = lower value 0.983 | locus YOR083W, strain WHI5 (second series), stronger effect = lower value 0.95 | [7] 0.995 | locus YPL055C, strain LGE1, stronger effect = lower value 1.02 | [8] 1.12

Source: PubChem BioAssay AID1159580 (chemical genetic matrix, 2015)
